SMILES strings stand for the structures. About 83,000 compounds went through this panel and 20% of them were active in at least one assay; those are over-represented in the sample as a whole.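 96-well plates, one dose, 48 hours. Percent growth reported; active if below 10.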 Unmarked numbers belong to inactive results. Activity calls are given as the source filed them.

The values that follow come from PubChem BioAssay (NCI).

Test systems include HCT-15 colon; HT29 colon; SNB-75 CNS; SNB-19 CNS; U251 CNS; PC-3 prostate; SK-MEL-5 melanoma; UACC-62 melanoma; LOX IMVI melanoma; SK-MEL-28 melanoma; SK-MEL-2 melanoma; EKVX NSCLC; SN12C renal; UO-31 renal; TK-10 renal; ACHN renal; CAKI-1 renal; A498 renal; CCRF-CEM leukemia; MOLT-4 leukemia.
Holding throughout (test): NCI-60 one-dose screen, 48 h (100 = growth as untreated, 0 = no growth, -100 = all killed)
Common to all, as to settings: 10 µM unless noted

As for `COc1cc(C(=O)/C=C/c2c(-c3cccs3)nc3ccccn23)cc(OC)c1OC`, the growth was -7.46% (active) in the test with HCT-15 colon; -25.8% (active) in the test with HT29 colon; -4.3% (active) in the test on SNB-75 CNS; 14.2% with SNB-19 CNS; 1.5% (active) with U251 CNS; 7.19% (active) in the test with PC-3 prostate. The growth with SK-MEL-5 melanoma was -24.1% (active); with UACC-62 melanoma, -33.1% (active); in the test with LOX IMVI melanoma, -1.66% (active); in the test with SK-MEL-28 melanoma, 8.11% (active); with SK-MEL-2 melanoma, 10.7%; in the test on EKVX NSCLC, 4.84% (active). Besides, the growth is 4.93% (active) with SN12C renal; 10.7% with UO-31 renal; 0.55% (active) in the test on TK-10 renal; -23.4% (active) in the test with ACHN renal; -5.58% (active) in the test on CAKI-1 renal; -21.8% (active) with A498 renal. Moreover, the figures for the growth in the test on CCRF-CEM leukemia and in the test on MOLT-4 leukemia were 12.3% and -0.559% (active), respectively.

As for `O=C(CCCCCCCCC(=O)N/N=C\c1cc(Cl)ccc1O)N/N=C\c1cc(Cl)ccc1O`, the growth in the test on HCT-15 colon is 15.6%; in the test with HT29 colon, 58.9%; in the test on SNB-75 CNS it was 55.6%; in the test with SNB-19 CNS, 34.8%; with U251 CNS it was 29.5%; in the test on PC-3 prostate, 26.6%. Moreover, the growth in the test on SK-MEL-5 melanoma is -37.9% (active); in the test on UACC-62 melanoma, 0.989% (active); in the test on LOX IMVI melanoma it was 14.1%; in the test on SK-MEL-28 melanoma it was 41.7%; in the test with SK-MEL-2 melanoma, 18.6%; with EKVX NSCLC, 54.7%. Also, the growth with SN12C renal was 28.7%; with UO-31 renal it was 19%; in the test with TK-10 renal it was 45.7%; with ACHN renal it was 9.47% (active); in the test on CAKI-1 renal, 11.6%; in the test with A498 renal, 73.4%. Besides, the figures for the growth in the test with CCRF-CEM leukemia and with MOLT-4 leukemia were 12.1% and 15.3%, respectively.

With `C=C1C(=O)O[C@H]2[C@H]1CC/C(COC(=O)/C=C\C(=O)NCc1ccc(Cn3c(=O)sn(-c4ccccc4)c3=O)cc1)=C\CC[C@@]1(C)O[C@@H]21`, the growth in the test with HCT-15 colon was 42.4%; with HT29 colon, 50.8%; in the test on SNB-75 CNS, 98%; in the test on SNB-19 CNS, 107%; in the test on U251 CNS, 84.3%; in the test with PC-3 prostate it was 83.5%. Further, the growth in the test on SK-MEL-5 melanoma was 106%; in the test on UACC-62 melanoma it was 85%; in the test with LOX IMVI melanoma, 76%; in the test with SK-MEL-28 melanoma, 94.4%; in the test with SK-MEL-2 melanoma it was 89.8%; in the test on EKVX NSCLC, 98.9%. In addition, the growth with SN12C renal is 83.1%; in the test with UO-31 renal it was 59.4%; in the test with TK-10 renal, 67.1%; with ACHN renal, 42.1%; with CAKI-1 renal it was 65.1%; with A498 renal it was 91.2%. The growth in the test on CCRF-CEM leukemia is 1.9% (active); in the test on MOLT-4 leukemia, 25.3%.

For `CCOC(=O)c1c(-c2ccccc2)n2c(=O)cc(C)c3c(O)c(O)cc1c32`, the growth was 28.8% in the test with HCT-15 colon; 70.9% in the test with HT29 colon; 63.6% in the test with SNB-75 CNS; 65.6% in the test with SNB-19 CNS; 48.8% in the test on U251 CNS; 41.7% in the test with PC-3 prostate. The growth in the test on SK-MEL-5 melanoma was 41.9%; in the test on UACC-62 melanoma it was 69.4%; in the test on LOX IMVI melanoma, 43%; in the test on SK-MEL-28 melanoma, 76%; in the test with SK-MEL-2 melanoma, 83.8%; in the test with EKVX NSCLC it was 86.6%. Further, the growth in the test on SN12C renal is 68.7%; in the test with UO-31 renal, 51.1%; in the test on TK-10 renal it was 89.2%; with ACHN renal it was 47%; in the test with CAKI-1 renal, 52%; in the test on A498 renal, 88.6%. The growth was 17.1% in the test with CCRF-CEM leukemia and 36.1% with MOLT-4 leukemia.

In the case of `Cc1[nH]c(C(=O)Nc2ccc(C(N)=O)cc2NC(C)C)c(Cl)c1Cl`, the growth with HCT-15 colon was 92.9%; in the test with HT29 colon, 106%; in the test on SNB-75 CNS, 69%; in the test with SNB-19 CNS, 103%; with U251 CNS it was 91.4%; in the test with PC-3 prostate it was 77.4%. For the same compound, the growth is 88.1% in the test with SK-MEL-5 melanoma; 91.4% with UACC-62 melanoma; 96.2% in the test with LOX IMVI melanoma; 105% with SK-MEL-28 melanoma; 101% with SK-MEL-2 melanoma; 87% in the test on EKVX NSCLC. In addition, the growth with SN12C renal is 105%; with UO-31 renal it was 66%; with TK-10 renal it was 120%; in the test on ACHN renal it was 96.5%; in the test with CAKI-1 renal, 94.1%; in the test with A498 renal, 69.7%. The growth in the test on CCRF-CEM leukemia is 94.2%; in the test on MOLT-4 leukemia it was 86%.

Turning to `COc1cc(C(=O)c2c(N)ncn2-c2ccccc2)cc(OC)c1OC`, the growth was 82.6% with HCT-15 colon; 93.7% with HT29 colon; 90.7% with SNB-75 CNS; 89.6% in the test on SNB-19 CNS; 95% in the test with U251 CNS; 78.5% with PC-3 prostate. For the same compound, the growth with SK-MEL-5 melanoma is 89.5%; in the test with UACC-62 melanoma, 70.3%; in the test with LOX IMVI melanoma, 91.9%; with SK-MEL-28 melanoma, 91.7%; in the test on SK-MEL-2 melanoma it was 104%; in the test with EKVX NSCLC it was 102%. In addition, the growth was 88.2% in the test with SN12C renal; 81.2% in the test on UO-31 renal; 106% in the test with TK-10 renal; 102% with ACHN renal; 92.3% with CAKI-1 renal; 90.2% in the test with A498 renal. The values for the growth in the test on CCRF-CEM leukemia and with MOLT-4 leukemia were 92.5% and 109%, respectively.

As to `O=C(Nc1cccnc1Nc1ccc(Cl)cc1)c1cn(Cc2ccc(F)cc2)nn1`, the growth was 95.4% in the test on HCT-15 colon; 113% in the test on HT29 colon; 94.6% with SNB-75 CNS; 95.9% in the test with SNB-19 CNS; 99% in the test with U251 CNS; 94.5% in the test with PC-3 prostate. Further, the growth with SK-MEL-5 melanoma is 100%; in the test on UACC-62 melanoma, 100%; with LOX IMVI melanoma, 104%; with SK-MEL-28 melanoma, 115%; with SK-MEL-2 melanoma, 102%; in the test with EKVX NSCLC it was 92.6%. The growth with SN12C renal was 95.9%; in the test on UO-31 renal, 70.9%; in the test on TK-10 renal, 96.9%; in the test with ACHN renal it was 101%; in the test on CAKI-1 renal, 93.1%; in the test with A498 renal it was 88.6%. In addition, the growth in the test on CCRF-CEM leukemia is 98.6%; in the test on MOLT-4 leukemia it was 106%.
